Source: ChEMBL document CHEMBL1157539, “Thousands of chemical starting points for antimalarial lead identification” (Nature, 2010)

Columns and labels:
Format in all cases: functional
[1] = system: Plasmodium falciparum; assay: GSK_TCMDC: Inhibition of Plasmodium falciparum 3D7 in whole red blood cells, using parasite LDH activity as an index of growth. Test compounds present at 2uM
[2] = system: Plasmodium falciparum; assay: GSK_TCMDC: Inhibition of Plasmodium falciparum Dd2 in whole red blood cells, using parasite LDH activity as an index of growth. Test compounds present at 2uM
[3] = system: HepG2; assay: GSK_TCMDC: Percent inhibition of human HepG2 cell line. Test compounds present at 10uM.

Row | Compound | Inhibition [1] [%] | Inhibition [2] [%] | Inhibition [3] [%]
1 | O=C1c2ccc([N+](=O)[O-])cc2C(=O)N1c1ccc2[nH]ncc2c1 | 87 | 0 | 11
2 | O=C(NCc1ccco1)c1ccc(CN2CCN(C(c3ccccc3)c3ccccc3)CC2)cc1 | 96 | 92 | 6
3 | CCOC(=O)c1ccc(NC(=O)Nc2ccc(-c3ccc(-c4nc5cccc(C)c5[nH]4)s3)cc2)cc1 | 100 | 100 | 60
4 | CCN(CC)CCN(Cc1ccc(-c2ccc(C(F)(F)F)cc2)cc1)C(=O)Cn1c(CCc2c(F)cccc2F)nc(=O)c2ccccc21.O=C(O)C(O)C(O)C(=O)O | 100 | 61 | 36
5 | CN1CCN(c2ccnc3ccc(NC(=O)c4ccc(Cl)c(Cl)c4)cc23)CC1 | 100 | 64 | 4
6 | COc1ccc2nccc([C@@H](O)CN3CCC(NCCOc4ccc(F)cc4F)CC3)c2c1.O=C(O)C(=O)O | 100 | 68 | 13
7 | Cc1nc(C)c(CC(=O)Nc2ccc(-c3ccc(-c4nc5cc(C(F)(F)F)ccc5[nH]4)s3)cc2)s1 | 90 | 29 | 57
8 | CS(=O)(=O)N1CC2(CCN(CCC(NC(=O)NCc3ccc(Cl)c(Cl)c3)c3ccc(Cl)c(Cl)c3)CC2)c2ccccc21 (stereo not given) | 89 | 59 | 19
9 | CCOc1cc(NCCCNc2ncc([N+](=O)[O-])cc2C)nc2ccccc12 | 84 | 64 | 10
10 | N#Cc1ccc(NC2(C(=O)N3CCN(c4cccc(Cl)c4)CC3)CC2)c2ccccc12 | 94 | 66 | 0
